# Test results taken from PMC11062922 (Nature Chemical Biology, 2023).
# Like-named read-outs stand apart in the source and are kept apart here.
# Assays:
# [1] = test system: TBK1; conditions: read-out: apparent Kd, n = 1
# [2] = test system: TGFBR1; conditions: read-out: apparent Kd, n = 1
substance,measurement,setting,value
Lestaurtinib,potency estimated from few doses,"[1]; compound concentrations:100 nM and 1000 nM (sheet 'Lestaurtinib' of Supplementary Table 1),run:Lestaurtinib_02407_R3,Plate:MR005",1330 nM
same,potency estimated from few doses,"[1]; compound concentrations:100 nM and 1000 nM (sheet 'Lestaurtinib' of Supplementary Table 1),run:Lestaurtinib_02422_R1,Plate:MR006",703 nM
same,potency estimated from few doses,"[1]; compound concentrations:100 nM and 1000 nM (sheet 'Lestaurtinib' of Supplementary Table 1),run:Lestaurtinib_02438_R2,Plate:MR008",1320 nM
same,potency estimated from few doses,"[1]; compound concentrations:100 nM and 1000 nM (sheet 'Lestaurtinib' of Supplementary Table 1),run:Lestaurtinib_02443_R1,Plate:MR009",1620 nM
same,potency estimated from few doses,"[1]; compound concentrations:100 nM and 1000 nM (sheet 'Lestaurtinib' of Supplementary Table 1),run:Lestaurtinib_02443_R3,Plate:MR009",884 nM
same,potency estimated from few doses,"[1]; compound concentrations:100 nM and 1000 nM (sheet 'Lestaurtinib' of Supplementary Table 1),run:Lestaurtinib_02473_R2,Plate:MR010",1370 nM
same,potency estimated from few doses,"[1]; compound concentrations:100 nM and 1000 nM (sheet 'Lestaurtinib' of Supplementary Table 1),run:Lestaurtinib_02473_R3,Plate:MR010",851 nM
same,potency estimated from few doses,"[1]; compound concentrations:100 nM and 1000 nM (sheet 'Lestaurtinib' of Supplementary Table 1),run:Lestaurtinib_02482_R1,Plate:MR011",1350 nM
same,potency estimated from few doses,"[1]; compound concentrations:100 nM and 1000 nM (sheet 'Lestaurtinib' of Supplementary Table 1),run:Lestaurtinib_02482_R2,Plate:MR011",1320 nM
same,potency estimated from few doses,"[1]; compound concentrations:100 nM and 1000 nM (sheet 'Lestaurtinib' of Supplementary Table 1),run:Lestaurtinib_02487_R1,Plate:MR012",950 nM
same,potency estimated from few doses,"[1]; compound concentrations:100 nM and 1000 nM (sheet 'Lestaurtinib' of Supplementary Table 1),run:Lestaurtinib_02487_R2,Plate:MR012",1510 nM
same,potency estimated from few doses,"[1]; compound concentrations:100 nM and 1000 nM (sheet 'Lestaurtinib' of Supplementary Table 1),run:Lestaurtinib_02496_R2,Plate:MR013",1240 nM
same,potency estimated from few doses,"[1]; compound concentrations:100 nM and 1000 nM (sheet 'Lestaurtinib' of Supplementary Table 1),run:Lestaurtinib_02496_R3,Plate:MR013",1350 nM
same,potency estimated from few doses,"[1]; compound concentrations:100 nM and 1000 nM (sheet 'Lestaurtinib' of Supplementary Table 1),run:Lestaurtinib_02566_R1,Plate:MR014",854 nM
same,potency estimated from few doses,"[1]; compound concentrations:100 nM and 1000 nM (sheet 'Lestaurtinib' of Supplementary Table 1),run:Lestaurtinib_02566_R2,Plate:MR014",1410 nM
same,potency estimated from few doses,"[1]; compound concentrations:100 nM and 1000 nM (sheet 'Lestaurtinib' of Supplementary Table 1),run:Lestaurtinib_02577_R1,Plate:MR016",807 nM
same,potency estimated from few doses,"[1]; compound concentrations:100 nM and 1000 nM (sheet 'Lestaurtinib' of Supplementary Table 1),run:Lestaurtinib_02584_R3,Plate:MR017",1410 nM
same,potency estimated from few doses,"[1]; compound concentrations:100 nM and 1000 nM (sheet 'Lestaurtinib' of Supplementary Table 1),run:Lestaurtinib_02601_R1,Plate:MR018",1210 nM
same,potency estimated from few doses,"[1]; compound concentrations:100 nM and 1000 nM (sheet 'Lestaurtinib' of Supplementary Table 1),run:Lestaurtinib_02601_R2,Plate:MR018",1760 nM
same,potency estimated from few doses,"[1]; compound concentrations:100 nM and 1000 nM (sheet 'Lestaurtinib' of Supplementary Table 1),run:Lestaurtinib_02601_R3,Plate:MR018",1700 nM
same,potency estimated from few doses,"[1]; compound concentrations:100 nM and 1000 nM (sheet 'Lestaurtinib' of Supplementary Table 1),run:Lestaurtinib_02606_R1,Plate:MR019",1530 nM
same,potency estimated from few doses,"[1]; compound concentrations:100 nM and 1000 nM (sheet 'Lestaurtinib' of Supplementary Table 1),run:Lestaurtinib_02624_R1,Plate:MR020",1910 nM
same,potency estimated from few doses,"[1]; compound concentrations:100 nM and 1000 nM (sheet 'Lestaurtinib' of Supplementary Table 1),run:Lestaurtinib_02624_R2,Plate:MR020",1400 nM
same,potency estimated from few doses,"[1]; compound concentrations:100 nM and 1000 nM (sheet 'Lestaurtinib' of Supplementary Table 1),run:Lestaurtinib_02624_R3,Plate:MR020",1460 nM
same,potency estimated from few doses,"[1]; compound concentrations:100 nM and 1000 nM (sheet 'Lestaurtinib' of Supplementary Table 1),run:Lestaurtinib_02741_R3,Plate:MR023",1510 nM
same,potency estimated from few doses,"[1]; compound concentrations:100 nM and 1000 nM (sheet 'Lestaurtinib' of Supplementary Table 1),run:Lestaurtinib_02748_R2,Plate:MR024",1310 nM
same,potency estimated from few doses,"[1]; compound concentrations:100 nM and 1000 nM (sheet 'Lestaurtinib' of Supplementary Table 1),run:Lestaurtinib_02752_R2,Plate:MR025",837 nM
same,potency estimated from few doses,"[1]; compound concentrations:100 nM and 1000 nM (sheet 'Lestaurtinib' of Supplementary Table 1),run:Lestaurtinib_02752_R3,Plate:MR025",961 nM
same,potency estimated from few doses,"[1]; compound concentrations:100 nM and 1000 nM (sheet 'Lestaurtinib' of Supplementary Table 1),run:Lestaurtinib_02765_R2,Plate:MR026",1300 nM
same,potency estimated from few doses,"[1]; compound concentrations:100 nM and 1000 nM (sheet 'Lestaurtinib' of Supplementary Table 1),run:Lestaurtinib_02766_R1,Plate:MR027",972 nM
same,potency estimated from few doses,"[1]; compound concentrations:100 nM and 1000 nM (sheet 'Lestaurtinib' of Supplementary Table 1),run:Lestaurtinib_02766_R3,Plate:MR027",1300 nM
same,potency estimated from few doses,"[1]; compound concentrations:100 nM and 1000 nM (sheet 'Lestaurtinib' of Supplementary Table 1),run:Lestaurtinib_02768_R2,Plate:MR028",1930 nM
same,potency estimated from few doses,"[1]; compound concentrations:100 nM and 1000 nM (sheet 'Lestaurtinib' of Supplementary Table 1),run:Lestaurtinib_02768_R3,Plate:MR028",1330 nM
same,potency estimated from few doses,"[1]; compound concentrations:100 nM and 1000 nM (sheet 'Lestaurtinib' of Supplementary Table 1),run:Lestaurtinib_02795_R1,Plate:MR022",1800 nM
same,potency estimated from few doses,"[1]; compound concentrations:100 nM and 1000 nM (sheet 'Lestaurtinib' of Supplementary Table 1),run:Lestaurtinib_02795_R2,Plate:MR022",1370 nM
same,potency estimated from few doses,"[1]; compound concentrations:100 nM and 1000 nM (sheet 'Lestaurtinib' of Supplementary Table 1),run:Lestaurtinib_02795_R3,Plate:MR022",1700 nM
same,potency estimated from few doses,"[1]; compound concentrations:100 nM and 1000 nM (sheet 'Lestaurtinib' of Supplementary Table 1),run:Lestaurtinib_02802_R1,Plate:MR029",976 nM
same,potency estimated from few doses,"[1]; compound concentrations:100 nM and 1000 nM (sheet 'Lestaurtinib' of Supplementary Table 1),run:Lestaurtinib_02802_R2,Plate:MR029",1300 nM
same,potency estimated from few doses,"[1]; compound concentrations:100 nM and 1000 nM (sheet 'Lestaurtinib' of Supplementary Table 1),run:Lestaurtinib_03172_R2,Plate:MR031",1750 nM
same,potency estimated from few doses,"[1]; compound concentrations:100 nM and 1000 nM (sheet 'Lestaurtinib' of Supplementary Table 1),run:Lestaurtinib_03260_R1,Plate:MR033",1460 nM
same,potency estimated from few doses,"[1]; compound concentrations:100 nM and 1000 nM (sheet 'Lestaurtinib' of Supplementary Table 1),run:Lestaurtinib_03260_R2,Plate:MR033",1580 nM
same,potency estimated from few doses,"[1]; compound concentrations:100 nM and 1000 nM (sheet 'Lestaurtinib' of Supplementary Table 1),run:Lestaurtinib_03260_R3,Plate:MR033",1240 nM
same,potency estimated from few doses,"[2]; compound concentrations:100 nM and 1000 nM (sheet 'Lestaurtinib' of Supplementary Table 1),run:Lestaurtinib_02339_R2,Plate:MR001",1530 nM
same,potency estimated from few doses,"[2]; compound concentrations:100 nM and 1000 nM (sheet 'Lestaurtinib' of Supplementary Table 1),run:Lestaurtinib_02339_R3,Plate:MR001",1420 nM
